Data from PubChem BioAssay (Tox21).
Records with an inconclusive call do not appear. Entries that show only a call come without a potency. Calls of active or inactive are those of the source. Calls follow the shape of the dose curve; as a rule, active = well fitted cell-killing curve with a large enough effect in the repeat runs; inconclusive = weak or mixed curves, or effect the other way; inactive = flat fitted curve, though single readings scatter.

assay: qHTS RealTime-Glo MT Cell Viability Assay in HepG2 cells - 40 hour (AID 1224870); conditions: RealTime-Glo luminescence; series mostly up to 76.8 µM; also: nearly all actives have a fitted effect of over 50% in size
Excerpt: National Center for Advancing Translational Sciences [NCATS]
NIH Chemical Genomics Center [NCGC]
U.S. Environmental Protection Agency [EPA]
National Institutes of Environmental Health Sciences [NIEHS]
National Toxicology Program [NTP]
U.S. Food and Drug Administration [FDA]
Measure of cell viability is critical in the cell-base assay. Analysis of cell viability is necessary for the characterization of cell responses to cytotoxic drugs and environmental stress. A RealTime-Glo MT Cell Viability Assay to monitor cell viability in real time of continues cell culture during 40 hours of compound treatment was used to screen Tox21 10K library compounds in HepG2 cells. The RealTime-Glo MT Cell Viability Assay is a nonlytic, homogeneous, bioluminescent method to measure cell viability in real time using a simple, plate-based method. The assay involves adding NanoLuc luciferase and a cell-permeant prosubstrate to cells in culture. Viable cells reduce the proprietary prosubstrate to generate a substrate for NanoLuc luciferase. This substrate diffuses from cells into the surrounding culture medium, where it is rapidly used by the NanoLuc Enzyme to produce a luminescent signal. The signal correlates with the number of viable cells, making the assay well suited for cytotoxicity studies.
Tox21 Assay Protocol Summary:
The mixture of HepG2 cell suspension and reagents were dispensed at 600cells/6 ul/well in 1536-well tissue culture treated black solid bottom plates using a Multidrop dispenser. After the assay plates were incubated at a 37 C/5% CO2 incubator for 5 hours, 23 nL of compounds dissolved in DMSO, positive and negative controls was transferred to the assay plate by a pintool work station. The plates were incubated at 37 C for 40 hours. The luminescence intensity were measured at 0h, 8h, 16h, 24h, 32h and 40h time points using ViewLux plate reader during compound treatment.

SMILES	Potency	activity change, negative = cytotoxic
C[C@H](N)C(=O)c1ccccc1	inactive	–
Clc1cc2c(cc1Cl)Oc1cc(Cl)c(Cl)cc1O2	–	-10.5% [at 0.29 µM] (inactive)
CCCOC(=O)Cc1ccc(OCC(=O)N(CC)CC)c(OC)c1	inactive	–
N#CC(Br)(Br)C(N)=O	inactive	–
NCC1(CC(=O)O)CCCCC1	inactive	–
O=c1[nH]c2ccccc2o1	inactive	–
C(COCC1CO1)OCC1CO1 (stereo not given)	inactive	–
CCOc1cc(OP(=S)(OC)OC)nc(CC)n1	inactive	–
CNC(=O)Oc1cc(C)c(N(C)C)c(C)c1	inactive	–
CCC1(CC)C(=O)C=CNC1=O	inactive	–
c1cncc([C@@H]2CCCCN2)c1	inactive	–
BrCc1ccc(Br)cc1	inactive	–
CNC(=O)Oc1ccccc1C(C)C	inactive	–
C=C(C)[C@H]1CN[C@H](C(=O)O)[C@H]1CC(=O)O	inactive	–
COC(=O)c1ccccc1CS(=O)(=O)NC(=O)Nc1nc(OC)cc(OC)n1	inactive	–
CN(C)CCc1c[nH]c2cccc(OP(=O)(O)O)c12	inactive	–
NC(=O)OCCCc1ccccc1	inactive	–
C=CC(=O)OCCN(C)C	inactive	–
CC(O)CCl (stereo not given)	inactive	–
COc1cc(CC(C)N)cc(OC)c1OC (stereo not given)	inactive	–

SMILES	Potency	activity change, negative = cytotoxic
CS(=O)(=O)Cl	inactive	–
CC(C)(C)C(=O)Cl	inactive	–
CC(C)N(Cc1ccccc1)C(=O)C(C)(C)C	inactive	–
CCN[C@@H](C)Cc1ccccc1	inactive	–
CC(C)(C)c1cc(O)ccc1O	inactive	–
N=C(N)[Se]	inactive	–
O=C(Cl)C(Cl)Cl	inactive	–
CS(=O)(=O)c1ccc(C(=O)C2C(=O)CCCC2=O)c(Cl)c1COCC(F)(F)F	inactive	–
CC1N=C(N)OC1c1ccccc1 (stereo not given)	inactive	–
c1ccc2c(c1)CCNC2	inactive	–
CN=CNc1ccc(C)cc1C	inactive	–
C/C(=N\NC(=O)Nc1cc(F)cc(F)c1)c1ncccc1C(=O)O	inactive	–
C=CCCC#N	inactive	–
ClCOCCl	inactive	–
CCC(CC)(CNC(=O)CCCO)c1cccc(OC)c1	inactive	–
COC[C@@H](NC(C)=O)C(=O)NCc1ccccc1	inactive	–
COc1cc(CCN)cc(OC)c1OC	inactive	–
CN(C)C(=O)Oc1cc(OC(=O)N(C)C)cc(C(O)CNC(C)(C)C)c1 (stereo not given)	inactive	–
CCN1CCCC1CNC(=O)C(O)(c1ccccc1)c1ccccc1 (stereo not given)	inactive	–
CC[C@@H](CO)NC(=O)[C@@H]1C=C2c3cccc4c3c(cn4C)C[C@H]2N(C)C1	inactive	–
